For 21 compounds, Potency results are on record in PubChem BioAssay (Tox21).

SMILES strings stand for the structures. Activity calls are given as the source filed them. Unless noted, the call rests on the fitted dose curve; in most records, active means well fitted curve in the direction sought with a large enough effect in the repeat runs; inconclusive means weak or mixed curves; inactive means no such curve, though single readings can be large; an effect the other way counts as inactive or inconclusive.

Assay [1] is described as follows: qHTS assay to identify small molecule antagonists of the thyroid receptor (TR) signaling pathway (AID 743065). Further: nearly all actives have a fitted effect of over 55% in size. Further: potency means the concentration at half of the fitted maximal effect. Put shortly: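 GH3.TRE-Luc rat pituitary cells (two TREs driving luciferase) were dosed with compound, then stimulated with 1 nM T3 (final) for 23.5 h at 37 C. ONE-Glo luminescence was the read-out, with CellTiter-Fluor fluorescence as the cytotoxicity counter-screen.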
On the technique in general: qHTS replaces the single test concentration by a dilution series.

Assay [2] in a line: qHTS assay to identify small molecule antagonists of the estrogen receptor alpha (ER-alpha) signaling pathway - cell viability counter screen (AID 743074; calls by dose curve;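 further: HEK293 cells carrying ER-alpha-UAS-bla reporter stimulated with 17beta-estradiol; nearly all actives have a fitted effect of over 45% in size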; further: potency means the concentration at half of the fitted maximal effect).
Assay [3] deals with Estrogen receptor (Homo sapiens) (UniProt P03372). Kind of assay: qHTS assay to identify small molecule agonists of the estrogen receptor alpha (ER-alpha) signaling pathway (AID 743075; calls by dose curve;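 further: HEK293 GripTite cells with ER-alpha and UAS-driven beta-lactamase reporter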; further: potency means the concentration at half of the fitted maximal effect).
Assay [4] is described as follows: qHTS assay to identify small molecule antagonists of the estrogen receptor alpha (ER-alpha) signaling pathway using the BG1 cell line - cell viability counter screen (AID 743081).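 Further: compound given together with 17beta-estradiol as the ER stimulus; nearly all actives have a fitted effect of over 45% in size.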 Further: potency means the concentration at half of the fitted maximal effect.
In assay [5] the target is Aromatase (Homo sapiens) (UniProt P11511). The assay can be described thus: qHTS assay to identify aromatase inhibitors (AID 743083). Further: nearly all actives have a fitted effect of over 55% in size.
In assay [6] the test system is thyroid hormone receptor (rat, GH3 cells). The assay can be described thus: qHTS assay to identify small molecule agonists of the thyroid receptor (TR) signaling pathway (AID 743066; calls by dose curve).
The nature of assay [7]: qHTS assay to identify small molecule antagonists of the estrogen receptor alpha (ER-alpha) signaling pathway using the BG1 cell line (AID 743080; calls by dose curve;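 further: BG1 cells stimulated with 17beta-estradiol alongside compound; nearly all actives have a fitted effect of over 25% in size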; further: potency means the concentration at half of the fitted maximal effect). Put shortly:
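Quantitative HTS on the Tox21 10K library: BG1 cells with endogenous ER-alpha and ERE-luciferase reporter, 17beta-estradiol stimulation, 21.5 h compound exposure, luminescence endpoint with parallel fluorescence cytotoxicity counter-read.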

Assay [8] concerns the target Estrogen receptor (Homo sapiens) (UniProt P03372). The assay can be described thus: qHTS assay to identify small molecule antagonists of the estrogen receptor alpha (ER-alpha) signaling pathway (AID 743069; active means well fitted curve in the direction sought with a large enough effect in the signal ratio in the repeat runs, not every such curve was filed as active; inconclusive means weak or mixed curves, or effect the other way; inactive means no such curve, though single readings can be large or run the other way; the % refers to the signal ratio; further: potency means the concentration at half of the fitted maximal effect). The method in brief: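 Reporter cells (ER-alpha-bla, HEK293 background) are conditioned overnight in stripped-serum medium (2% charcoal-stripped FBS). Compound and 17beta-estradiol exposure runs 18 hr at 37C, 5% CO2.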

Assay [9] has the same target. Kind of assay: qHTS assay to identify small molecule agonists of the estrogen receptor alpha (ER-alpha) signaling pathway using the BG1 cell line (AID 743079). Further: nearly all actives have a fitted effect of over 20% in size. Further: potency means the concentration at half of the fitted maximal effect. The note with it: BG1Luc4E2 cells, ERE-luciferase agonist, 22 h; activation: at 70.3 µM (top of the series).

Chain of Estrogen receptor (Homo sapiens) (P03372 whole entry, looked up): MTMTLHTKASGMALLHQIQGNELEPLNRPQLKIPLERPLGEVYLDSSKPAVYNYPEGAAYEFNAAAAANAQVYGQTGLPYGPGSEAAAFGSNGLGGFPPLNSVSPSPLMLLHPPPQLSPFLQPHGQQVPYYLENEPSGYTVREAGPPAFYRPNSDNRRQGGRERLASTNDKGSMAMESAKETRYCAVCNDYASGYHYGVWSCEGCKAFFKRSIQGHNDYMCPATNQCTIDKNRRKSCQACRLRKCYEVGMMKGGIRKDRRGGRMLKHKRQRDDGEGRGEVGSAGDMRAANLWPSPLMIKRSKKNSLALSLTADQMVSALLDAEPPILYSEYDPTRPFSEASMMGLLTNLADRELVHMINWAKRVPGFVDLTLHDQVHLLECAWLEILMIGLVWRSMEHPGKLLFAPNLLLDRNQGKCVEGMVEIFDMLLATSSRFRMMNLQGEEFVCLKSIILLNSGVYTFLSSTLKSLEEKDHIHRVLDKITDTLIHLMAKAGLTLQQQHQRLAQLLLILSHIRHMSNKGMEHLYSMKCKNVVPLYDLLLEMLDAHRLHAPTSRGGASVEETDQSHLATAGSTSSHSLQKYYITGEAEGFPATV
Chain of Aromatase (Homo sapiens) (P11511 whole entry, looked up): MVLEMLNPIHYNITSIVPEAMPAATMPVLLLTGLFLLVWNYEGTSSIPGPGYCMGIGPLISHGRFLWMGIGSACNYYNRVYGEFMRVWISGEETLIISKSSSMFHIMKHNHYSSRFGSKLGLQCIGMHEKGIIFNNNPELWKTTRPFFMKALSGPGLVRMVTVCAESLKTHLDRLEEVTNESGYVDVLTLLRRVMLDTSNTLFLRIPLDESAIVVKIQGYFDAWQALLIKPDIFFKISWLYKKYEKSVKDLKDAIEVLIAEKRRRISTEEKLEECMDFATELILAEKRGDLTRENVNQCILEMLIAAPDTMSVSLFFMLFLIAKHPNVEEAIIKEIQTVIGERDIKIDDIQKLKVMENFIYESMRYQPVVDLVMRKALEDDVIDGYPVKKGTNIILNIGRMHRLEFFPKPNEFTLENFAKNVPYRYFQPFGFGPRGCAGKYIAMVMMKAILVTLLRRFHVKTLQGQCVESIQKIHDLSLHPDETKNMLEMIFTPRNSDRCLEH

For the compound `CC[C@@H](C(=O)O)[C@@H]1O[C@@H]([C@@H](C)[C@H](O)[C@H](C)C(=O)[C@H](CC)[C@H]2O[C@]3(C=C[C@@H](O)[C@]4(CC[C@@](C)([C@H]5CC[C@](O)(CC)[C@H](C)O5)O4)O3)[C@H](C)C[C@@H]2C)[C@@H](C)C[C@@H]1C`, the values for the Potency in assay [1], in [2] and in assay [4] were 0.0944 µM (active), 0.151 µM (active) and 6.68 µM (active), respectively. Also, the Potency entry in assay [3] and in assay [5] was “inactive” in each case.
With `O=[N+]([O-])c1c(Cl)cccc1-c1c[nH]cc1Cl`, the Potency in assay [1] was 26.6 µM (active); in [3] it was 4.77 µM [inconclusive] (active).
Regarding `CCCC1C(=O)N2C(N(C)C)=Nc3ccc(C)cc3N2C1=O` (stereo not given), the Potency result in [1], in assay [6], in [2], in assay [4] and in [5] was “inactive” in each case.
Regarding `CS(=O)(=O)OCCCNCCCOS(C)(=O)=O`, the Potency entry in assay [1], in assay [6], in [2] and in assay [5] was “inactive” throughout.
In the case of `O=C(O)CN(CC(=O)O)CC1=CC2C(=CC1=O)Oc1cc(O)c(CN(CC(=O)O)CC(=O)O)cc1C21OC(=O)c2ccccc21` (stereo not given), the Potency entry in assay [1], in [6], in assay [3], in assay [7] and in assay [5] was “inactive” throughout.
Turning to `CC(C(=O)O)c1ccc(N2Cc3ccccc3C2=O)cc1` (stereo not given), the Potency was 7.5 µM (active) in [1], 0.119 µM (active) in assay [9] and 16.8 µM (active) in [7]. The Potency entry in assay [8], in assay [2] and in [4] was “inactive” each time.
Take `O=C(O)C1=C(CSc2nnnn2CS(=O)(=O)O)CS[C@@H]2[C@H](NC(=O)[C@H](O)c3ccccc3)C(=O)N12`: the Potency result in assay [6], in assay [8], in [2], in assay [3], in assay [7] and in assay [4] was “inactive” throughout. Besides, the Potency result in [5] is “inactive”. Besides, in assay [9], the Potency was 37.6 µM (active).
For the compound `O=C(O)[C@@H](O)[C@H](O)[C@H](O)[C@@H](O)C(=O)O` (tested in a mixture with another compound), the Potency entry in assay [1], in [6] and in [5] was “inactive” in each case.
On to `O=C(OC1C[C@@H]2CC3C[C@H](C1)N2CC3=O)c1c[nH]c2ccccc12` (stereo not given in full), for which the Potency in assay [1] was 29.8 µM (active). Further, the Potency entry in assay [8], in [2], in assay [3], in [9] and in [5] was “inactive” each time.
Regarding `Cn1c(O)c(N=NC(N)=S)c2ccccc21`, the Potency in [1] is 29.8 µM (active). The Potency entry in [2], in assay [3] and in assay [9] was “inactive” each time.
For the compound `COc1cc2[nH]c(C)c(CCN3CCN(c4ccccc4)CC3)c2cc1OC`, the Potency result in [6], in assay [8], in assay [2], in assay [3], in [9] and in assay [7] was “inactive” each time. The Potency entry in [4] and in assay [5] was “inactive” throughout.
With `CCC[C@@H]1C[C@@H](C(=O)N[C@@H]([C@H]2O[C@H](SC)[C@H](O)[C@@H](O)[C@H]2O)[C@H](C)Cl)N(C)C1`, the Potency entry in [6], in assay [8], in assay [2], in assay [3], in assay [9] and in assay [7] was “inactive” in each case. Moreover, the Potency result in assay [4] and in assay [5] was “inactive” throughout.
With `CC1CC(OC(=O)C(O)c2ccccc2)CC(C)(C)C1` (stereo not given), the Potency entry in [6], in assay [8], in assay [2], in assay [3], in [9] and in assay [7] was “inactive” throughout. The Potency entry in [4] and in assay [5] was “inactive” each time.
As for `C[C@H](/C=C/[C@H](C)C(C)(C)O)[C@H]1CC[C@H]2/C(=C/C=C3C[C@@H](O)C[C@H](O)C3)CCC[C@]12C`, the Potency in [1] is 16.8 µM (active); in assay [8], 23.9 µM [inconclusive] (active); in assay [7], 29.8 µM (active). Further, the Potency entry in assay [3], in assay [4] and in assay [5] was “inactive” throughout.
Consider `CCCC1([C@H](O)C/C=C/[C@H]2[C@H](O)CC(=O)[C@@H]2CCCCCCC(=O)OC)CCC1`, for which the Potency in assay [1] was 26.6 µM (active). Besides, the Potency result in assay [2], in assay [9], in [7] and in assay [4] was “inactive” each time.
With `COC(=O)[C@H]1[C@H]2C[C@@H]3c4[nH]c5cc(OC)ccc5c4CCN3C[C@H]2C[C@H](OC)[C@@H]1OC`, the Potency result in [6], in [8], in [2], in [3], in [9] and in assay [7] was “inactive” each time. Besides, the Potency entry in assay [4] and in assay [5] was “inactive” in each case.
Turning to `CCOc1ccc(N=Nc2ccc(N)cc2N)cc1`, the Potency in assay [1] was 10.6 µM (active). For the same compound, the Potency result in assay [6], in assay [2] and in [5] was “inactive” each time.
In the case of `CCCCCC(O)/C=C/C=O` (stereo not given), the Potency entry in [1], in [6], in [4] and in assay [5] was “inactive” throughout.
Turning to `N#CC(c1ccc(Cl)cc1)c1c(Cl)cc(-n2ncc(=O)[nH]c2=O)cc1Cl` (stereo not given), the Potency in assay [1] is 3.76 µM (active). The Potency entry in assay [3], in assay [9], in assay [4] and in [5] was “inactive” in each case.
With `c1ccc2c(c1)Sc1ccccc1N2CCN1CCCC1`, the Potency in assay [1] is 29.8 µM (active). Moreover, the Potency result in assay [6], in [2] and in assay [5] was “inactive” in each case.
Regarding `O=[N+]([O-])O[C@@H]1CO[C@H]2[C@@H]1OC[C@@H]2O`, the Potency entry in assay [6], in [8], in [2], in assay [3], in assay [9] and in [7] was “inactive” throughout. In addition, the Potency result in assay [4] is “inactive”.
